Here are results for 99 compounds from PubChem BioAssay AID652104 (National Center for Advancing Translational Sciences (NCATS), 2013).

Screen size: about 410,000 compounds; about 7,200 (1.8%) were called active. Not shown: some 7% with an inconclusive outcome. Shown is part of a subset that was picked to be rich in actives. A number with no mark means an inactive call. The call rests on the fitted dose curve; in most records, active means well fitted activation curve with a large enough effect; inconclusive means small, poorly fitted or top-dose-only effect, or another doubt; inactive means no such curve, though single readings can be large or run the other way.
Potency means the concentration at half of the fitted maximal effect.

A short description of the assay: qHTS of TDP-43 Inhibitors. Further: nearly all actives have a fitted effect of over 50% in size. On growth rescue (activation): % of control where 0% means no effect. The conditions noted are these: TDP-43 expressing yeast growth rescue, BacTiter-Glo, 24 h; series mostly up to 46.1 µM; growth rescue (activation): at the top concentration. The procedure, abridged:
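Readout is BacTiter-Glo luminescence of cell growth, so inhibitors register as activators. TDP-43-expressing yeast at OD600=0.02 in galactose medium, after raffinose pregrowth to mid-log, were incubated with compound for 24 hr at 30 deg C.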
Consider `COCCNC(=O)c1ccc(S(=O)(=O)c2ccc(Cl)cc2)c(NC(C)=O)c1`, for which the “growth rescue (activation)” value was 2.43%.
With `Cc1ccc(S(=O)(=O)N2CCN(C(=O)Cc3sc(C)nc3-c3ccc(F)cc3)CC2)c(C)c1`, the Potency was 35.5 µM (active).
Take `COc1ccc(CCNC(=O)c2cc(=O)c3c(C)cc(C)cc3o2)cc1OC`: the “growth rescue (activation)” value is 1.87%.
`COC(=O)c1cc(NC(=O)CCS(=O)(=O)c2cc(Br)cc3c2N(C(=O)C2CC2)CC3)cc(C(=O)OC)c1`: the “growth rescue (activation)” value is 11.2%.
Take `CCOC(=O)c1cc(-c2ccccc2)n(CCC(=O)Nc2ccccc2CC)c1C`: the “growth rescue (activation)” value is -0.302%.
As to `COc1ccc(Cn2ccnc2SCC(=O)Nc2ccc3c(c2)OCO3)cc1`, the “growth rescue (activation)” value is 31.9%.
For the compound `COc1ccc(S(=O)(=O)c2c(Nc3ccc(C)cc3)sc(C(=O)c3ccc(C)cc3)c2N)cc1`, the “growth rescue (activation)” value was 12.2%.
As for `Cc1ccc(-c2nnc(Nc3cccc(Br)c3)c3ccccc23)cc1S(=O)(=O)NCC1CCCO1` (centres undefined), the “growth rescue (activation)” value is 0%.
`CO/N=C(\N)c1ccc([N+](=O)[O-])cc1`: the “growth rescue (activation)” value was 14.3%.
As to `Cc1nc2ccn(Cc3cccs3)c(=O)c2cc1C(=O)NCc1ccc(Cl)cc1`, the “growth rescue (activation)” value is -22%.
The same measure, in the same setting: next, `COc1cc(OC)c(NC(=O)N2CC3CCCN3c3ccccc32)cc1Cl` (centres undefined): 18.7%; `COc1ccc(-n2c(=O)c3ccccc3n(Cc3ccccc3Cl)c2=O)cc1`: 15.2%.
As for `COc1cc(NC(=O)CN2CCN(S(=O)(=O)c3ccc(Br)cc3)CC2)cc(OC)c1`, the “growth rescue (activation)” value was -18.8%.
Still for that read-out and setting: the same measure for `COc1ccc2oc(C(=O)NCC(Cc3ccccc3)N(C)C)c(C)c2c1` (centres undefined): -16.2%; for `COc1ccc(OC)c(CNC(=O)Cn2nc(C)c3c(C)n(-c4ccccc4)nc3c2=O)c1`: 5.84%.
For `O=C(CSCc1ccc([N+](=O)[O-])cc1)NCCSCc1ccccc1`, the Potency is 20 µM (active).
With `CCOC(=O)C1CCN(c2ncnc3c2c(-c2ccccc2)cn3-c2ccc(C)cc2)CC1`, the “growth rescue (activation)” value is -8.43%.
For the compound `Brc1ccc2c(c1)NC(c1cccnc1)=NC(c1ccccc1)=N2`, the Potency was 35.5 µM (active).
Consider `Cc1nc2ccccc2nc(=O)c1NNc1ccc([N+](=O)[O-])cc1`, for which the growth rescue (activation) is 12.8% [at 9.22 µM].
On to `CC(=O)Nc1ccc(NC(=O)C2CCCN2S(=O)(=O)c2cccc(C(F)(F)F)c2)cc1` (centres undefined), for which the “growth rescue (activation)” value is 14.9%.
For the compound `O=C(OCC(=O)N1CCOCC1)c1ccc2ccccc2c1`, the “growth rescue (activation)” value was 17.2%.
On the same count and under the same terms, next, `COc1ccccc1CN(C)C(=O)c1cc2ccccc2o1`: 20.2%.
Turning to `CCOC(=O)c1cccc(NS(=O)(=O)c2cc(-c3cnc(C)o3)ccc2OC)c1`, the “growth rescue (activation)” value was 22.8%.
Regarding `CCC1CCCCN1Cc1c(O)ccc2c(=O)c(Oc3ccccc3Cl)c(C(F)(F)F)oc12` (centres undefined), the “growth rescue (activation)” value is 19.5%.
Regarding `Cc1cc(Br)cn2c(Cc3ccccc3C(F)(F)F)c(C3CCCCC3)nc12`, the “growth rescue (activation)” value is -0.49%.
Take `Cc1cc(Nc2ccc(C)c(C)c2)n2ncnc2n1`: the “growth rescue (activation)” value was 14.1%.
Turning to `Cc1ccc2cccc(NC(=O)c3ccc(OC(C)C)cc3)c2n1`, the Potency was 11.2 µM (active).
For the compound `Cc1ccc2nc(COc3ccc(NC(=O)COc4ccccc4F)cc3)cc(=O)n2c1`, the “growth rescue (activation)” value is -13.1%.
Same read-out and setting: next, `CCN1CCc2nc3sc(C(=O)Nc4ccccc4OC(F)(F)F)c(N)c3cc2C1`: 7.69%.
Turning to `CCc1nnc(SCc2nc(-c3cccc(C)c3)oc2C)c2cc3sc(C)cc3n12`, the “growth rescue (activation)” value was 9.11%.
Take `CC(=O)N1CCCc2cc(S(=O)(=O)Nc3ccc(Cl)cc3F)ccc21`: the “growth rescue (activation)” value is 26.2%.
The same measure, in the same setting: the same measure for `O=C(CO/N=C/c1ccccc1OC(F)F)NC1CCCC1`: 26.6% [at 9.22 µM]; for `COc1ccc(Cn2c(C(=O)O)c(CNCc3cccc(OC)c3)c3ccc(C)cc32)cc1`: 5.91%.
As to `CCOc1ccc(NC(=O)c2ccc(CSc3nnnn3C)cc2)cc1`, the “growth rescue (activation)” value is -9.01%.
In the case of `CC(C)CC(=O)N/C(N)=N/c1nc2ccccc2s1`, the Potency is 15.8 µM (active).
As for `CCOc1ccc(OCC)c(NS(=O)(=O)c2ccc3[nH]c(=O)ccc3c2)c1`, the “growth rescue (activation)” value is 17.4%.
As to `CCOC(=O)c1ccc(N2C(=O)CC(N(C)Cc3ccccc3)C2=O)cc1` (centres undefined), the Potency was 2.82 µM (active).
Regarding `CC1CN(C(=O)N2CCC(C(=O)NCc3ccco3)CC2)c2cc(Cl)ccc2O1` (centres undefined), the “growth rescue (activation)” value is 0%.
With `Cc1cccc(C)c1NC(=O)N1CC(C)OC(C)C1` (centres undefined), the “growth rescue (activation)” value was -20.1%.
Regarding `Cc1cc2nc(-c3ccco3)c(Cc3cccc(F)c3)n2c(C)c1Br`, the Potency was 3.16 µM (active).
In the case of `COC(=O)CN1C(=O)CSc2ccc(S(=O)(=O)Nc3cc(C)ccc3C)cc21`, the “growth rescue (activation)” value is -1.74%.
Regarding `COc1cccc(-c2nnc(SCC(=O)N3CCC(C)CC3)o2)c1`, the “growth rescue (activation)” value is 42.2%.
Regarding `CCCCn1c(=S)[nH]c2ncccc2c1=O`, the “growth rescue (activation)” value was 23.4%.
In the case of `COc1ccc(S(=O)(=O)Nc2cc3c(C(=O)OC(C)C)c(C)oc3c3ccccc23)cc1`, the “growth rescue (activation)” value was 14.5%.
In the case of `COc1ccc(N2CCN(C3=NS(=O)(=O)C(c4cccc(Br)c4)=C3C)CC2)cc1`, the “growth rescue (activation)” value was 15.8%.
`CC(C)NC(=O)C1CCC(Cn2c(=O)c3sccc3n(Cc3ccc(F)cc3)c2=O)CC1` (centres undefined): the “growth rescue (activation)” value is 17.9%.
As to `Cn1nnnc1SCCNCc1ccc(Cl)c(Cl)c1`, the “growth rescue (activation)” value was 10.9%.
Consider `CC(=O)Nc1ccc(NC(=O)CCCc2nc(-c3ccc(C(C)(C)C)cc3)no2)cc1`, for which the “growth rescue (activation)” value was 19.7%.
Turning to `O=C(Nc1ccc2c(c1)OCO2)C1CC(c2c(F)cccc2Cl)=NO1` (centres undefined), the Potency is 10 µM (active).
`C=CCC(NCc1ccco1)c1ccc(OC)cc1` (centres undefined): the “growth rescue (activation)” value was -8.96%.
As to `Cc1cc(NC(=O)CSCc2nc(-c3cccc(Cl)c3)oc2C)no1`, the “growth rescue (activation)” value is -9.69%.
Regarding `CCOC(=O)c1ccc(NC(=O)CCS(=O)(=O)c2ccc(C)cc2)cc1`, the Potency result was “inactive”.
Consider `CCOc1ccc(Nc2ncnc3scc(-c4ccc(OC)cc4)c23)cc1`, for which the “growth rescue (activation)” value is -16.3%.
As for `Cc1nnc(C)n1-c1ccc(C(=O)Nc2cccc(Br)c2)cc1`, the “growth rescue (activation)” value is 3.68%.
On to `CCCCCn1c(=O)c(C(=O)OCC)c(Cl)c2ccccc21`, for which the “growth rescue (activation)” value is -8.57%.
For `CCN(CC)c1ccc(NS(=O)(=O)c2cc(-c3cc(C)no3)ccc2C)c(C)c1`, the “growth rescue (activation)” value was -14.9%.
In the case of `Cc1ccc(S(=O)Cc2ccc(C(=O)N3CCN(C4CCCCC4)CC3)o2)cc1` (centres undefined), the “growth rescue (activation)” value was -22.5%.
`FC(F)Oc1ccccc1NC(=S)Nc1cccc(Cl)c1Cl`: the Potency was 17.8 µM (active).
Turning to `CCOC(=O)C1C(=O)NC(N2CCN(c3ccccc3)CC2)=NC1c1ccco1` (centres undefined), the “growth rescue (activation)” value was 1.54%.
For `Oc1ccc(-c2cccc(-c3ccc(O)cc3)c2)cc1`, the Potency was 6.31 µM (active).
`CSc1cccc(NC(=S)N(C(C)C)C(C)c2ccccn2)c1` (centres undefined): the growth rescue (activation) was -6.51% [at 9.22 µM].
In the case of `Cc1cn(C)c(CC(=O)NCc2ccc(Cl)cc2)c1C(=O)O`, the “growth rescue (activation)” value is 15.2%.
Still for that read-out and setting: next, `Cc1ccc(F)cc1NC(=O)CCSc1nc(-c2ccco2)cc(C(F)(F)F)n1`: 0%.
Same read-out and setting: next, `O=C(CC1Oc2ccccc2NC1=O)NCc1ccc(F)cc1` (centres undefined): -2.06%; `CC(=O)Nc1ccc(-c2ccnc3c2CC(C(=O)NC(C)C)O3)cc1` (centres undefined): 22.5%.
Turning to `CCCCCc1ccc(-c2ccc(C(=O)O)cc2)nc1`, the Potency was 3.16 µM (active).
As for `COc1ccc(C2=NC(c3ccncc3)=Nc3ccc(Br)cc3N2)cc1`, the “growth rescue (activation)” value is -1.4%.
With `CCC(=O)N1CCc2cc(Br)cc(S(=O)(=O)NCc3ccc(Cl)cc3)c21`, the “growth rescue (activation)” value is 22%.
Take `CC(C)(C)N(Cc1ccccc1)C(=O)c1ccncc1`: the “growth rescue (activation)” value was 6.52%.
As to `CCc1ccccc1NC(=O)/C(=C/c1ccccc1)c1ccccc1`, the “growth rescue (activation)” value was -2.9%.
Turning to `COc1ccc(CNc2nc(-c3ccc(Cl)cc3)cc(C(F)(F)F)n2)cc1`, the “growth rescue (activation)” value is 23.9%.
For the compound `Cc1cccc(-n2ccnc2SCC(=O)Nc2cccc3ccccc23)c1C`, the Potency is 22.4 µM (active).
As to `Cc1cccc(CCNS(=O)(=O)c2ccc(S(=O)(=O)NC3CCCC3)cc2)c1`, the “growth rescue (activation)” value is -9.75%.
On to `CC1CCN(c2oc(-c3ccccc3F)nc2C#N)CC1`, for which the Potency is 15.8 µM (active).
On to `CCOc1ccc(CNC(=O)c2ccc3c(c2)nnn3C2CCCC2)cc1`, for which the “growth rescue (activation)” value was 21.2%.
Turning to `CC(C)C1C(=O)N(Cc2cn(CCC3OCCO3)nn2)CCS(=O)(=O)N1Cc1ccc(-c2ccccc2C(F)(F)F)cc1` (centres undefined), the Potency was 35.5 µM (active).
As for `COc1ccc(Cn2cc(CN3CCS(=O)(=O)N(Cc4ccc(-c5cccc(Cl)c5)cc4)C(C)C3=O)nn2)cc1` (centres undefined), the “growth rescue (activation)” value is 17.6%.
On to `CCOC(=O)c1ccc(CSc2nnc3cc(C)c4ccccc4n23)cc1`, for which the Potency was 22.4 µM (active).
For `Cc1ccc(-n2c(=O)c3cccnc3n2CC(=O)NCc2ccc(F)cc2)cc1C`, the Potency is 12.6 µM (active).
With `COc1ccc(-c2noc(-c3ccc(N4CCN(c5ccccc5)CC4)c([N+](=O)[O-])c3)n2)cc1OC`, the “growth rescue (activation)” value is 22.5%.
For `Clc1ccc(C2=CSC3=Nc4cccc5cccc(c45)N23)cc1`, the Potency was 17.8 µM (active).
For `CC(=O)Oc1ccc(-c2nc3c(C)cccc3c(=O)o2)cc1`, the Potency was 12.6 µM (active).
As for `O=S(=O)(NC1CC2CCC1C2)c1ccc(Cl)cc1` (centres undefined), the Potency was 7.08 µM (active).
As for `Cc1ccc2ncc(C(=O)Nc3ccc(OC(F)(F)F)cc3)c(=O)n2c1`, the “growth rescue (activation)” value was 0.45%.
As for `CC(=O)c1ccc(N2CCN(CC(=O)Nc3ccccc3N3CCOCC3)CC2)cc1`, the growth rescue (activation) was -6.9% [at 9.22 µM].
As to `COc1ccc(-n2c(C)csc2=S)cc1`, the “growth rescue (activation)” value is 14.9%.
The same measure, in the same setting: next, `Nc1nc(Nc2ccccc2F)nc(NC2CCCCC2)c1[N+](=O)[O-]`: -5.06%.
As to `Cn1nc(-c2ccc(Cl)cc2)c2cc(C(=O)NCc3ccco3)sc21`, the “growth rescue (activation)” value was 19.9%.
In the case of `Cc1cccc(OCCSc2nc3ccc(NC(=O)COc4ccccc4C)cc3s2)c1`, the “growth rescue (activation)” value was -10.4%.
For `COc1ccc(CC(=O)N2CC(=O)Nc3ccc(Br)cc3C2c2ccc(F)cc2)cc1OC` (centres undefined), the “growth rescue (activation)” value was -19.6%.
As for `O=C(CSc1nnc(CNC(=O)c2ccc(F)cc2)o1)Nc1ccc2c(c1)OCO2`, the “growth rescue (activation)” value was -0.573%.
As for `O=C(O)c1[nH]c2ccccc2c1C(c1cccc(O)c1)c1c(C(=O)O)[nH]c2ccccc12`, the “growth rescue (activation)” value was 5.7%.
Take `COc1ccc(Cl)cc1NC(=O)CSc1nc(=O)[nH]c2c1CCCC2`: the “growth rescue (activation)” value is 20.8%.
Consider `O=C(Nc1cccc(C(=O)O)c1)/C(=C\c1ccccc1)NC(=O)c1ccc(Br)o1`, for which the “growth rescue (activation)” value was -9.24%.
Take `O=C(CCSc1ccccc1)NCCSc1ccccn1`: the “growth rescue (activation)” value was 0%.
In the case of `O=C(CN1C(=O)COc2ccc(S(=O)(=O)N3CCOCC3)cc21)N1CCN(c2cccc(Cl)c2)CC1`, the “growth rescue (activation)” value is 12.5%.
Same read-out and setting: the same measure for `CCOC(=O)c1ccc(-c2ccc(/C=C(\C#N)C(=O)Nc3ccc(C)cc3)o2)cc1`: 13.1%; for `Cn1c(=O)c2c(n3c4ccccc4nc13)NC(=O)CC2c1cccc(Cl)c1` (centres undefined): -15.9%.
`CSc1nc(-c2ccc(F)cc2)nc2c1Cc1c(CO)cnc(C)c1O2`: the “growth rescue (activation)” value was 21.5%.
